Data: PubChem BioAssay (EPA / NIEHS)
Calls of active or inactive are those of the source. Rule for the calls: active = hit-call score of the fitted dose curve at least 0.9, where 1 is the maximum; inactive = score below 0.9.

The compounds below were run on Macrophage colony-stimulating factor (MCSF), CSF1 (gene 1435) (assay: BSK_hDFCGF_MCSF: BioMAP Diversity Plus: hDFCGF Assay for Macrophage colony-stimulating factor (MCSF) Biomarker Activity (AID 2283060)). Conditions: primary human foreskin fibroblasts; actives raise or lower the signal.
Protocol: BSK_hDFCGF is a cell-based, multiplexed-readout assay that uses foreskin fibroblast, a human skin primary cell, with measurements taken at 24 hours after chemical dosing in a 96-well plate.BSK_hDFCGF_MCSF is an assay component measured in the BSK_hDFCGF assay. It measures M-CSF antibody related to regulation of gene expression using ELISA technology.Data from the assay component BSK_hDFCGF_MCSF was analyzed into 1 assay endpoint. This assay endpoint, BSK_hDFCGF_MCSF, was analyzed with bidirectional fitting relative to DMSO as the negative control and baseline of activity. Using a type of binding reporter, gain or loss-of-signal activity can be used to understand changes in the signaling as they relate to the gene CSF1. Furthermore, this assay endpoint can be referred to as a primary readout, because this assay has produced multiple assay endpoints where this one serves a signaling function. To generalize the intended target to other relatable targets, this assay endpoint is annotated to the cytokine intended target family, where the subfamily is colony stimulating factor.
The levels of cell surface (or secreted, indicated by the prefix "s") biomarker endpoints were measured by ELISA. Overt cytotoxicity to cells in confluent adherent cultures (all systems other than the BT system) was assessed by measuring total protein levels using sulforhodamine B (SRB) staining in parallel cultures at the time of biomarker measurements, indicated as SRB endpoints. For proliferation assays for adherent cell types, individual cell types are cultured at sub-confluence and relative cell numbers quantified by SRB staining at time points optimized for each system (48 h: 3C and CASM3C systems; 72 h: BT and HDF3CGF systems; 96 h: SAg system). SRB was performed by staining cells with 0.1% SRB after fixation with 10% TCA and reading wells at 560 nm.Viability and proliferation of PBMC (T cells) was quantified by Alamar Blue reduction for the SAg and BT systems. For PBMC viability (referred to as PBMC Cytotoxicity within the assay endpoint names), cells were plated (75,000/well in a 96-well plate) and then chemical samples added for 1 h before addition of activators, SEB and TSST-1 (20 ng/mL final concentration each). Cells were incubated for 90 h. Then, Alamar Blue (20 uL/well) (Invitrogen, Cat DAL1100) was added for 6 h, and the plates were read with a fluorescence microplate reader at 546/580 nm (excitation/emission). For PBMC proliferation, cells were plated and activated as above but incubated for only 16 h prior to addition of Alamar Blue. Plates were read after 6 h.

SMILES | outcome | AC50
CC(C)(COCC1CO1)COCC1CO1 (stereo not given) | inactive | 
O=C(Cc1ccccc1)OCCc1ccccc1 | inactive | 
Clc1cccc(Cl)c1 | inactive | 
[Cl][Sn]([c]1ccccc1)([c]1ccccc1)[c]1ccccc1 |  | 0.166 µM (active)
CN(C)C(=S)S |  | 14.2 µM (active)
Cc1ccc(OP(=O)(Oc2ccc(C)cc2C)Oc2ccc(C)cc2C)c(C)c1 |  | 5.48 µM (active)
CCCCOC(=O)COC(=O)c1ccccc1C(=O)OCCCC | inactive | 
O=C(CCl)NCO | inactive | 
CCOP(=S)(OCC)OP(=S)(OCC)OCC | inactive | 
Cc1cccc(OP(=O)(Oc2cccc(C)c2)Oc2cccc(C)c2)c1 |  | 4.78 µM (active)
Cc1ccc2nc3sc(=O)sc3nc2c1 | inactive | 
O=C1C=CC(=O)c2ccccc21 |  | 1.17 µM (active)
OCCCCO | inactive | 
CCOP(=S)(OCC)SCS(=O)(=O)C(C)(C)C | inactive | 
COCC(=O)N(c1c(C)cccc1C)[C@H](C)C(=O)OC | inactive | 
CCOC(=O)C(SP(=S)(OC)OC)c1ccccc1 (stereo not given) |  | 7.09 µM (active)
C=CC(Cl)CCl (stereo not given) | inactive | 
C[C@]12CC[C@@H](O)C[C@@H]1CC[C@@H]1[C@@H]2CC[C@]2(C)C(=O)CC[C@@H]12 | inactive | 
O=C(O)COc1cc(Cl)c(Cl)cc1Cl | inactive | 
Cc1cc(Cl)ccc1OC(C)C(=O)O (stereo not given) | inactive | 

SMILES | outcome | AC50
N#Cc1cccnc1 | inactive | 
CC(C)N(C(=O)CCl)c1ccccc1 |  | 6.59 µM (active)
CCCCN(CCCC)C(=S)[S-].CCCCN(CCCC)C(=S)[S-].[Ni+2] | inactive | 
c1ccc(-c2cccc(-c3ccccc3)c2)cc1 |  | 20 µM (active)
Cc1cc(C)cc(C)c1 | inactive | 
O=[N+]([O-])c1ccc(Nc2ccccc2)cc1 | inactive | 
NC(=O)CCl | inactive | 
O=S(=O)(c1ccc(Cl)cc1)c1cc(Cl)c(Cl)cc1Cl | inactive | 
C#CCOC(=O)/C=C(C)/C=C/CC(C)CCCC(C)C (stereo not given) |  | 10 µM (active)
O=C(N[C@H]1CN2CCC1CC2)c1ccc2c(c1)OCCO2 | inactive | 
Nc1ccc(N)cc1 | inactive | 
CCCCCCCCCCCCN(C)C | inactive | 
CCOC(=O)CC(=O)CCl |  | 20 µM (active)
O=C(O)C1(c2ccc3c(c2)OC[C@H](Cc2ccc(-c4ccccc4)cc2)[C@H]3O)CCCC1 |  | 8.18 µM (active)
OC(Cc1ccccc1Cl)(Cn1cncn1)C1(Cl)CC1 (stereo not given) | inactive | 
O=S(=O)(C(Cl)(Cl)Cl)C(Cl)(Cl)Cl |  | 2.3 µM (active)
Oc1c(Br)cc(Br)cc1Br | inactive | 
CCOC(=O)CCN(SN(C)C(=O)Oc1cccc2c1OC(C)(C)C2)C(C)C |  | 26 µM (active)
O=c1oc2ccccc2c(O)c1C(CC(O)c1ccc(-c2ccc(Br)cc2)cc1)c1ccccc1 (stereo not given) |  | 5.57 µM (active)
Cc1c([N+](=O)[O-])c(C)c([N+](=O)[O-])c(C(C)(C)C)c1[N+](=O)[O-] | inactive | 
